Bioassay records (PubChem)
TDP1 cell CPT: DT40-hTDP1 cell growth loss with CPT; chicken DT40 Tdp1-/-;hTDP1 cells + 20 nM CPT, ATP luminescence, 48 h; Potency, µM (titrated, usually from 46.2 µM), inactives show top-dose activity change, negative = growth inhibition, hits mostly inhibitors; actives 12% (n = 420,000); AID 686979; also: potency is read from the fitted curve at half-maximal effect; nearly all actives have a fitted effect of over 55% in size
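Chicken DT40 Tdp1-/- cells complemented with human TDP1, 400 cells/well, exposed to compounds plus 20 nM camptothecin for at least 48 h at 37 C; viability read as ATP content by CellTiter-Glo luminescence.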
HT1080 IDH1KD tx: HT-1080 IDH1 knockdown cell toxicity (counter line); HT-1080 IDH1 knockdown viability, ATP luminescence, 48 h; Potency, µM (highest dose often 46.1 µM), inactives show at the top dose activity, negative = toxicity, actives largely listed as cytotoxic; actives 2% (n = 360,000); AID 686971;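 also: potency is read from the fitted curve at half-maximal effect; 0% = DMSO wells and -100% = cell-free medium wells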
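Viability of IDH1-knockdown HT-1080 fibrosarcoma cells was assessed by CellTiter-Glo after 48 h at 37 °C with titrated compound; concentration-effect curves were classified by fit quality and response size.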
ELG1 repair inh: inhibitors of ELG1-dependent DNA repair in HEK293T cells; HEK293T ELG1-luciferase reporter, luminescence, 16 h; DNA damage induced by 5-fluorouridine; Potency, µM (highest dose often 46.1 µM), without a hit: at the highest dose activity change, negative = inhibition, usual class: inhibitors; actives 2.3% (n = 330,000); also: potency is read from the fitted curve at half-maximal effect; nearly all actives have a fitted effect of over 55% in size
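Step one: seed 2,000 cells per well. Step two: pin-transfer compound or DMSO alongside 5-fluorouridine. Step three: incubate 16 hr, 37 °C, 5% CO2. Step four: add ONE-Glo, wait 30 min, read luminescence.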
HT1080NT lethal: kills 2HG-producing HT-1080-NT fibrosarcoma cells | Potency, µM (titrated, usually from 46.1 µM), for inactives: top-dose activity, negative = less viability, hits mostly cytotoxic | AID 686970 | HT-1080-NT fibrosarcoma viability, CellTiter-Glo ATP luminescence, 48 h | actives 1.6% (n = 360,000);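 also: NT is the 2HG producing partner of a matched IDH1 knockdown line; potency is read from the fitted curve at half-maximal effect; 0% = DMSO-treated cells and -100% = media-only wells without cells; nearly all actives have a fitted effect of over 55% in size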
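Viability by CellTiter-Glo luminescence after 48 h compound exposure at 37C of HT-1080-NT cells (750/well, RPMI, 5% FBS). % activity scaled between DMSO wells and medium-only wells, then curve-fitted and categorized by curve class.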
DT40 TDP1 no CPT: qHTS for Inhibitors of human tyrosyl-DNA phosphodiesterase 1 (TDP1): qHTS in cells in absence of CPT. DT40 Tdp1-/- hTDP1 cells, no CPT, ATP luminescence, 48 h. Potency, µM (doses to about 46.2 µM), without a hit: at the highest dose activity change, negative = growth inhibition, usual class: inhibitors. actives 15% (n = 420,000). AID 686978, 2013; also: potency is read from the fitted curve at half-maximal effect; nearly all actives have a fitted effect of over 55% in size
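Chicken DT40 Tdp1-/- cells complemented with human TDP1, screened without camptothecin (DMSO vehicle only), 400 cells/well. Compounds pin-transferred, cells incubated at 37 °C for at least 48 hr. Growth read as ATP-dependent luminescence (CellTiter-Glo, 30 min at RT).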
IL-1B inflam inh: inflammasome signaling inhibition, IL-1 beta readout; THP-1 LPS/ATP IL-1B secretion, AlphaLISA, 16 h; hits give low values; activity change, % at 57.5 µM; actives 4.7% (n = 360,000); in the data active = activity change below about -50%; inconclusive = mostly about -30% to -49%
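Secreted IL-1B measured by AlphaLISA bead assay after 16 h compound exposure of THP-1 cells; compounds (final up to 57.5 uM) added 1 h before LPS (250 ng/mL) and ATP (1.25 mM) stimulation; lower signal means less secretion.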
* marks the source's active call; other numbers are inactive results; i = inactive; ? = inconclusive; · = not tested or not shown; [ ] = another dose, or the depositor's remark. Rows were chosen to be rich in hits. Some 19% of all compounds tested hit in one or more screens of this group. Unless noted, calls follow the shape of the dose curve; as a rule, active = well fitted curve in the direction sought with a large enough effect; inconclusive = small, poorly fitted or top-dose-only effect, or another doubt; inactive = no such curve, though single readings can be large; an effect the other way counts as inactive or inconclusive. Unless noted, % is scaled to controls: 0 for no effect and ±100 for the full control effect.

SMILES | TDP1 cell CPT | HT1080 IDH1KD tx | ELG1 repair inh | HT1080NT lethal | DT40 TDP1 no CPT | IL-1B inflam inh
Cc1ccc(S(=O)(=O)N2CCC[C@H]2C(=O)Nc2ccc(F)cc2C)cc1 | ? | 4.0% | -25.5% | -8.7% | -11.1% | 71.1
CN(C)c1nc(SCc2ccc(Cl)cc2)nc2c1CCCC2 | ? | -7.6% | 8.9% | -8.6% | ? | -3.1
COc1ccc(N(C)S(=O)(=O)c2ccc3c(c2)NC(=O)CO3)c(OC)c1 | -7.6% | -9.9% | -9.3% | 0.3% | -17.4% | -7.3
O=C(N/C(C(=O)N1CCOCC1)=C(\Sc1ncccn1)c1ccccc1)c1ccccc1 | -5.2% | 6.8% | 23.1µM* | -1.1% | -11.7% | -12.4
C/C(N)=C(/C#N)C(=O)COC(=O)c1cc2c(s1)CCC(C)C2 (stereo unspecified) | -8.5% | -10.6% | ? | -16.7% | -29.4% | 3.1
CC(C)Oc1ccc(CNS(=O)(=O)c2ccc(-c3cc(C(F)(F)F)on3)s2)cc1 | -14.9% | · | · | · | -21.4% | ·
CN(C)CCC(=O)c1ccc(F)cc1 | 5.17µM* | -1.3% | -0.5% | 0.6% | 4.61µM* | -12.3
CCC(=O)N1CCc2cc(S(=O)(=O)NCCC(=O)N3CCN(c4cccc(OC)c4)CC3)ccc21 | ? | -3.9% | -2.6% | -5.9% | 13µM* | 28.8
COc1cc(=O)n2c(c1C(=O)N(C)Cc1nonc1C)CCN(C(=O)c1cc(C)ccc1C)CC2 | 5.7% | · | · | · | -3.8% | ·
COc1ccc(C(=O)C2CCCN(Cc3nc4ccccc4nc3C)C2)cc1OC (stereo unspecified) | -22.6% | -19.1% | ? | -2.9% | ? | -14.7
CCn1cc(CNC(=O)c2ccc(OC3CCN(Cc4ccccn4)CC3)cc2)cn1 | ? | -12.7% | -18.7% | -10.3% | ? | 49.4
OC(CN1CCOCC1)c1ccccc1 (stereo unspecified) | 15.2% | · | · | · | 5.8% | ·
CCCn1c2ccccc2c2cnn(CC(=O)NCCCOC)c(=O)c21 | -2.8% | -1.0% | -0.5% | 0.7% | -14.4% | 13.3
CCOc1ccc2nc(NC(=O)c3ccc(OC)c(S(=O)(=O)N4CCOCC4)c3)sc2c1 | ? | -7.5% | 13µM* | -7.5% | ? | -27.7
COc1cccc(C(C)=NNc2ccc([N+](=O)[O-])cc2[N+](=O)[O-])c1OC | ? | 2.4% | · | 9.4% | 20.6µM* | 10.8
CCOC(=O)c1c(C)[nH]c(C)c1S(=O)(=O)N(C)CC(=O)N1CCN(c2ccc(Cl)cc2)CC1 | 14.6µM* | · | · | · | ? | ·
CCOCCCNC(=O)C1CCN(c2cc(C)nc3c(-c4ccc(Cl)cc4)c(C)nn23)CC1 | -12.4% | · | · | · | -12.7% | ·
Cc1ccc(-c2nc(NC(=O)CSc3nc(C)nc4sc5c(c34)CCCC5)ns2)cc1 | 11.6µM* | · | · | · | 6.51µM* | ·
Oc1ccc(N2CCN(C(=S)NCCc3ccccc3)CC2)cc1 | 6.51µM* | 3.66µM* | -3.0% | ? | 8.2µM* | 25.7
CC(=O)c1cccc(NC(=O)C2Cc3c(-c4ccc5c(c4)OCO5)ccnc3O2)c1 (stereo unspecified) | 13µM* | -25.4% | · | -5.1% | 11.6µM* | -18.1
COc1ccc(-c2[nH]nc3oc(=O)c(CCO)c(C)c23)cc1 | 13.4% | 0.7% | 1.7% | -1.9% | -19.3% | -84.3*
COC(=O)c1sc(N)c(C(=O)OC)c1COC(=O)[C@@H](NS(=O)(=O)c1cccc(Cl)c1)C(C)C | ? | -29.0% | 14.6µM* | ? | 18.4µM* | ?
CCCn1c(-c2cc(OC)c(OC)c(OC)c2)nc2nc3ccccc3nc21 | -0.5% | 3.8% | 16.4µM* | 1.3% | -0.4% | 0.4
O=C(CN1CCN(c2ccc(F)cc2)CC1)NC(=O)NCc1ccco1 | 20.0% | 0.0% | 1.9% | -6.2% | -21.5% | -3.8
COc1ccc(C(=O)NCCCSC)cc1OC1CCN(C(C)C)CC1 | -10.6% | 9.6% | 5.0% | 6.5% | -6.0% | 7.0
SMILES | TDP1 cell CPT | HT1080 IDH1KD tx | ELG1 repair inh | HT1080NT lethal | DT40 TDP1 no CPT | IL-1B inflam inh
COc1ccc(Cn2c(=O)n(Cc3ccco3)c(=N)c3c4c(sc32)COC(C)(C)C4)cc1 | ? | -14.7% | 7.31µM* | ? | ? | ·
CN(Cc1ccccc1)C(=O)c1ccc(CSc2nc3cccnc3n2Cc2ccccc2)cc1 | 11.6µM* | · | · | · | ? | ·
Cc1c(N=N/C(C(=O)Nc2ccccc2)=C(/O)c2ccccc2)c(=O)n(-c2ccccc2)n1C | ? | -3.3% | ? | 2.4% | 20.6µM* | -1.5
CC(C(=O)Nc1ncc([N+](=O)[O-])s1)N1C(=O)c2ccccc2S1(=O)=O (stereo unspecified) | 20.2% | 7.2% | ? | 0.8% | 1.7% | -4.0
CC(C)(C)OC(=O)NCCCCCc1nnc(SCc2ccc(F)cc2)o1 | ? | -29.5% | ? | -26.0% | 23.1µM* | -13.6
Cc1ccc(C)c(OCc2cc(C(=O)N3CCc4sccc4C3)no2)c1 | 16.4µM* | 14.2% | -23.4% | 8.2% | 23.1µM* | ?
O=C(COc1ccccc1/C=C1\SC(=S)NC1=O)Nc1ccc(F)cc1 | ? | ? | ? | ? | 10.3µM* | -15.5
Cc1ccc(N(Cc2cc3cc(C)ccc3[nH]c2=O)S(=O)(=O)c2ccccc2)cc1 | 23.1µM* | -28.5% | ? | -23.8% | 14.6µM* | -2.4
CC(C)CNC(=O)c1ccc(C2SCC(=O)N2Cc2ccccc2)cc1 (stereo unspecified) | ? | 0.5% | -21.3% | -6.0% | 16.4µM* | -8.9
CN(C)c1ccc(NC(=O)CN2C(=O)CC(c3ccccc3)=Nc3ccccc32)cc1 | 1.7% | 1.0% | -4.7% | -1.9% | -20.8% | -4.6
CCC(=O)N1CCc2cc(S(=O)(=O)NCCC(=O)N3CCN(c4ccccc4)CC3)ccc21 | ? | -0.4% | 1.2% | -5.3% | 20.6µM* | 14.1
CCNC(=O)C1CCCN(C(=O)c2cccc(C(F)(F)F)c2)CC1 (stereo unspecified) | -14.2% | 1.6% | · | 19.4% | -17.5% | 42.4
COCCn1c(N)c(N(Cc2ccccc2)C(=O)COc2ccc(F)cc2Cl)c(=O)[nH]c1=O | 0.3% | 2.6% | 14.6% | 3.5% | 0.2% | 6.7
O=C(/C=C/c1ccco1)OCC(=O)c1ccc(OC(F)F)cc1 | -5.1% | 2.0% | ? | 0.9% | 0.9% | -15.0
O=C(Cc1ccccc1)Nc1ccc2oc(-c3cccnc3)nc2c1 | -21.5% | 11.4% | -9.8% | 8.3% | -23.8% | 23.1
CCOC(=O)C1CCN(C(=O)COc2ccc(Cl)cc2C)CC1 | -27.1% | -6.2% | 0.8% | -4.5% | ? | -5.4
Cn1nc(-c2ccccc2)c(CSc2ccccc2Cl)c1Cl | ? | ? | -22.8% | ? | 10.3µM* | -18.2
CO[C@@H]1[C@@H](O[C@@H]2O[C@H](C)[C@@H](O[C@H]3C[C@@](C)(O)[C@@H](O)[C@H](C)O3)[C@H](N(C)C)[C@H]2O)[C@@H](CC=O)C[C@@H](C)[C@@H](O[C@@H]2CC[C@H](N(C)C)[C@@H](C)O2)/C=C/C=C/C[C@@H](C)OC(=O)C[C@H]1O | -28.6%[21.1 µM] | · | · | · | -8.0%[21.1 µM] | ·
